# Experimental data from PubChem BioAssay AID463187 (University of Pittsburgh Molecular Library Screening Center, 2010).
# Out of some 220,000 compounds screened, about 1,500 (0.68%) were called active. The full list was thinned out, with actives kept by preference. Values without a mark were called inactive.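 The calls were made as follows: active = Hck-Nef kinase inhibition above about 50% (limit read from the data); inactive = inhibition below that limit.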
# Target: Tyrosine-protein kinase HCK (Homo sapiens) (UniProt P08631)
# Sequence (P08631 whole entry, looked up): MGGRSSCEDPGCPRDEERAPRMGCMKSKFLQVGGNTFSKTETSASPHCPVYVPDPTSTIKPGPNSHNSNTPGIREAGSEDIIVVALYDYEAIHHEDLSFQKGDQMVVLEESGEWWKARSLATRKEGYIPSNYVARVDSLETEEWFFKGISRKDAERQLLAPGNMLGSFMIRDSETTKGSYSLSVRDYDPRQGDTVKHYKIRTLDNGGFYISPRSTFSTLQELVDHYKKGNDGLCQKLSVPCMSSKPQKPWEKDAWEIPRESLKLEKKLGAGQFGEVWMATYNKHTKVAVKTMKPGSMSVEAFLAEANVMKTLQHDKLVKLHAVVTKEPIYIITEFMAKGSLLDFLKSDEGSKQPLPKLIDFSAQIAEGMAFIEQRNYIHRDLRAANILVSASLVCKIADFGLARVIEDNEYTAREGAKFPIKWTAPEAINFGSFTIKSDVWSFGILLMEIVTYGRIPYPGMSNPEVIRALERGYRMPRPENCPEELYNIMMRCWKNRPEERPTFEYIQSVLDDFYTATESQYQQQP
# Test: Hck:Nef complex kinase activity blockers – biochemical, Z-Lyte FRET, 384-well, Hck-YEEI, primary screen (AID 463187);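 also: 0% = DMSO with Hck plus Nef and 100% = Hck alone without Nef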
# Conditions: Recombinant Hck-YEEI plus Nef, Z-Lyte FRET kinase assay; at 20 µM; stronger effect = higher value
row,Compound,inhibition
1,CCCCCC(=O)Nc1ccc(S(=O)(=O)Nc2ccc(Cl)nn2)cc1,-1.44%
2,Cc1nn(CC(=O)Nc2ccc(N(C)C)cc2)c(C)c1[N+](=O)[O-],4.36%
3,COC/C=C/C1=CC2=CC(=O)C(C)(OC(=O)CCC(=O)OC)C(=O)C2=CO1 (centres undefined),51.9% (active)
4,COCc1cc(C)nc2sc(C(=O)NC3CCCCC3)c(N)c12,1.3%
5,COc1cccc(CNC(=O)CCC2CCCN(C(=O)c3ccoc3C)C2)c1 (centres undefined),1.1%
6,CCc1nnc(NC(=O)/C=C/c2ccc(C)o2)s1,2.58%
7,Cc1ncc(CC(=O)n2cc(C(=O)c3cc(Cl)ccc3O)cn2)s1,78.7% (active)
8,C/C=C(\C)C(=O)N1CC2(CC(c3cccc(NC(=O)CCCCC)c3)=NO2)C[C@@H]1C(N)=O (some centres undefined),35.8%
9,O=C(N/N=C/c1coc2ccccc2c1=O)c1cc2ccccc2o1,49.1%
10,Cc1cc(CNC(=O)c2cccc([N+](=O)[O-])c2)c2ccccc2n1,20.7%
11,CC(=O)NC1C(OCc2ccccc2)OC(COC(C)=O)C(OC(C)=O)C1OC(C)=O (centres undefined),0.438%
12,O=C(COC(=O)c1ccccc1C(=O)N1CCN(c2ccccc2)CC1)NCc1ccccc1,-5.15%
13,CCCCN(CCCC)CC(O)Cn1c2ccccc2c(=O)c2ccccc21 (centres undefined),119% (active)
14,Cc1nc2ccccc2n1CC(=O)N/N=C/c1cccnc1,24.3%
15,CCn1c(=O)c2cc(C(=O)Nc3cccc(C(C)=O)c3)sc2c2ccccc21,53.6% (active)
16,O=C(c1cnn(-c2ccc(Cl)cc2)c1)c1ccccc1O,17%
17,Cc1ccc(/C=C/C(=O)Nc2ccc([N+](=O)[O-])c(NC(=O)/C=C/c3ccc(C)o3)c2)o1,79.2% (active)
18,CS(=O)(=O)N(CC(=O)N1CCN(Cc2ccccc2)CC1)c1ccc2c(c1)OCCO2,1.45%
19,Cc1cc(=O)[nH]c(S)c1C#N,-0.332%
20,CCOC(=O)N/N=C/c1cccnc1,-26.2%

row,Compound,inhibition
1,COc1cc(OC)cc(C(=O)NCC(=O)OCc2csc(-c3ccccc3)n2)c1,3.87%
2,COc1ccc(C2=NN(C(=O)CCC(=O)O)C(c3cccs3)C2)cc1OC (centres undefined),19.1%
3,COc1cccc(/C=C2\SC(=N)N(c3ccc(F)cc3)C2=O)c1,26.2%
4,O=C(NNC(=O)c1csc(-c2cccnc2)n1)Nc1ccc(Cl)cc1,52.2% (active)
5,O=C(N/N=C/c1ccco1)c1ccc(NC(=O)C2CC2)cc1,1.97%
6,Cc1ccc(C)c(SCc2nc3sc(C(=O)O)c(C)c3c(=O)[nH]2)c1,30.6%
7,O=[N+]([O-])c1ccccc1N/N=C1\CCc2ccccc21,-4.18%
8,Cc1cc(C)c2nc(-c3cccnc3)cc(C(=O)Nc3ccc(S(=O)(=O)Nc4onc(C)c4C)cc3)c2c1,62.9% (active)
9,COc1ccc(-c2cc(C(=O)NCCCn3ccnc3)no2)cc1,-9.96%
10,CCOc1ccccc1Oc1cn[nH]c1-c1ccc(OC)cc1O,26.3%
11,COc1ccc(-c2cc3nc(C)c(CCC(=O)NC(C)CCc4ccco4)c(C)n3n2)c(OC)c1 (centres undefined),-1.24%
12,CCc1ccc(NC(=O)N[C@H](C(=O)O)C(C)CC)cc1 (some centres undefined),-2.07%
13,Cc1ccc(-c2cc(C(=O)NCc3cn(C)nc3C)c3cc(Br)ccc3n2)cc1,50.4% (active)
14,CCOC(=O)c1ccc[n+](CC(=O)Nc2ccccc2OC(F)F)c1,3.79%
15,Cc1cccc(C)c1NC(=O)C1(C)c2cccc[n+]2CC(=O)N1Cc1cccs1 (centres undefined),16.8%
16,CCC(C)(C)NC(=O)CN(Cc1cccs1)C(=O)CNS(=O)(=O)c1ccc(F)cc1,15.6%
17,Cc1cccc(/C(N)=N/OC(=O)c2ccccc2Cl)c1,5.79%
18,Cc1ccc(-n2c(=O)c(C#N)cc3c(=O)n4ccccc4nc32)cc1C,73.3% (active)
19,COc1ccc2oc(=O)c(C(=O)N3CCCC3)cc2c1,22%
20,Cc1nnc(NC(=O)CSc2nc(C3CCCCC3)nc3ccccc23)s1,-0.612%

row,Compound,inhibition
1,COC(=O)CN1C(=S)N(c2ccccc2)C(=O)C1CC(=O)Nc1ccc(Cl)cc1 (centres undefined),2.46%
2,c1ccc(-c2cc3c(NCC4COc5ccccc5O4)ncnc3s2)cc1 (centres undefined),5.9%
3,N/C(=N\S(=O)(=O)c1cc(C(F)(F)F)cc(C(F)(F)F)c1)c1cccs1,-0.264%
4,CN(C(=O)COC(=O)c1cc(-c2ccco2)nc2ccccc12)C1CCS(=O)(=O)C1 (centres undefined),65.3% (active)
5,O=C(NC1CCCCCC1)c1cccnc1Sc1ccc(Cl)cc1,2.04%
6,C/C=C/C(=O)Nc1nnc(C(C)C)s1,6.42%
7,CC(=O)Nc1ccc(SCC(=O)Nc2ccccc2Oc2ccccc2)cc1,0.985%
8,CC(=O)Nc1ccc(Nc2c3ccccc3nc3ccccc23)cc1,12.8%
9,CCOc1ccc(N2C(=O)Nc3ccccc3C2(O)C(=O)NCc2ccco2)cc1 (centres undefined),20.7%
10,CCN(CC)CCn1c(N)c(S(=O)(=O)c2ccccc2)c2nc3ccccc3nc21,11.1%
11,CCCc1nc2ccccc2c(C(=O)OCC(=O)c2ccc3c(c2)NC(=O)CO3)c1CC,-1.08%
12,COc1cccc(CN(C)CC(=O)Nc2ccccc2C(=O)Nc2ccccc2)c1,4.04%
13,COc1ccc(C(=O)Nc2ccc(S(=O)(=O)Nc3onc(C)c3C)cc2)cc1OC,2.01%
14,CCc1cccc2c(=O)c(C(=O)NCCCOC)c[nH]c12,-18.3%
15,COc1ccc(C(=O)n2nc(-c3ccc(Cl)cc3)nc2N)cc1OC,81.4% (active)
16,CC(C)OC(=O)Cn1nc(C(F)(F)F)c2c1CCCC2,22.4%
17,CCc1ccc(C(=O)CSc2nnc(C)c(=O)[nH]2)cc1,10.1%
18,COc1cccc(Nc2nnc(SCC(=O)N3CC(=O)Nc4ccccc43)s2)c1,36.9%
19,CCOc1cccc(/C=N/N2C(=O)CSC2=S)c1O,-22.8%
